What all share (assay): NCI-60 one-dose screen, 48 h (100 = growth as untreated, 0 = no growth, -100 = all killed)
What all share (conditions): 10 µM unless noted

Experiment [1] concerns SK-MEL-2 melanoma.
Experiment [2] concerns SN12C renal.
In experiment [3] the test system is UO-31 renal.
Experiment [4] has as its system TK-10 renal.
In experiment [5] the test system is ACHN renal.
Experiment [6] concerns A498 renal.
For experiment [7], the system named is MOLT-4 leukemia.
Experiment [8] concerns EKVX NSCLC.
Experiment [9] relates to CAKI-1 renal.
Experiment [10] has as its system CCRF-CEM leukemia.

Molecules are shown by their SMILES. Compounds without any hit were thinned out: in the full panel of roughly 83,000, 20% have a hit.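 Single-dose data. Exposure time 48 hours. Values below 10 considered active.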 Unmarked numbers belong to inactive results. Active and inactive are the calls of the source.

Turning to `CC(C)(C)CC(C)(C)c1ccc(OCCOCC[N+](C)(C)CC(=O)[O-])cc1`, the growth in [1] is 117%; in experiment [2] it was 103%; in [3] it was 98.5%; in [4], 109%; in experiment [5], 111%; in [6] it was 104%. In experiment [7], the growth is 94.2%.
On to `Fc1ccc(Nc2nnc(-c3ccc(Cl)cc3)o2)cc1`, for which the growth was 92.1% in experiment [8]; 103% in experiment [2]; 85.4% in [3]; 137% in experiment [4]; 107% in [5]; 92.8% in experiment [9]. Moreover, the growth was 92.8% in [6], 58.4% in [10] and 88.4% in [7].
`N#C/C(=C\c1ccc(-c2ccc(Cl)cc2)o1)c1nc(-c2ccco2)cs1`: the growth in [8] is 48.6%; in [2], 92.8%; in [3], 74.3%; in [4], 62.2%; in experiment [5] it was 101%; in [9] it was 89.3%. Also, the growth is 108% in experiment [6], 93.9% in experiment [10] and 97.5% in experiment [7].
`Cc1cc(Nc2ccc(F)cc2)nc(N2CCN(c3ccnc4cc(Cl)ccc34)CC2)n1`: the growth in experiment [1] is 4.35% (active); in [2], 30.2%; in experiment [3] it was 3.92% (active); in [4], 8.31% (active); in experiment [5] it was 2.61% (active); in experiment [6], -1.6% (active). For the same molecule, the figures for the growth in [10] and in experiment [7] were 15.5% and 6.8% (active), respectively.
On to `NS(=O)(=O)c1ccc(CCNC(=O)/C=C/c2ccc(Cl)cc2)cc1`, for which the growth in [1] is 106%; in [3], 83.7%; in [4] it was 121%; in experiment [5] it was 102%; in [6] it was 89%; in experiment [10] it was 91.1%. Moreover, the growth in [7] is 74.6%.
For the molecule `C=C(C)[C@@H]1CC[C@]2(C)[C@H](CC[C@@H]3[C@H]4[C@H]5OC[C@@]4(CCC5(C)C)CC[C@]32C)[C@@]1(C)CCCN`, the growth was 71.2% in experiment [8]; 75.6% in experiment [2]; 63.8% in experiment [3]; 130% in [4]; 59% in experiment [5]; 3.89% (active) in experiment [9]. The growth in experiment [6] is 118%; in experiment [10], 51.8%; in experiment [7], 10.5%.
Turning to `Nc1nc(N)c2nc3c(nc2n1)CCCCCCCCCC3`, the growth in experiment [1] was 77.5%; in [2] it was 43.2%; in experiment [3] it was 48.7%; in [4] it was 80.3%; in experiment [5] it was 39.4%; in experiment [6], 93.6%. Besides, the growth is 3.44% (active) in experiment [10] and 45.3% in experiment [7].
As to `OCCNc1nc(Nc2ccc(Cl)c(Cl)c2)nc2ccccc12`, the growth in experiment [1] was 64.1%; in experiment [3] it was 47.6%; in experiment [4] it was 50%; in [5], 59.7%; in [6] it was 47%; in experiment [10], 15.7%. The growth in [7] is 6.93% (active).
For `C[C@H]1[C@H]2C3=CC[C@@H]4[C@@]5(C)C/C(=C/c6ccco6)C(=O)C(C)(C)[C@@H]5CC[C@@]4(C)[C@]3(C)CC[C@@]2(C(=O)N2CCOCC2)CC[C@@H]1C`, the growth in experiment [8] was 88.4%; in experiment [2], 73.8%; in experiment [3] it was 49%; in experiment [4] it was 99.6%; in experiment [5], 53.7%; in experiment [9] it was 42.5%. For the same molecule, the growth in [6] was 94%; in experiment [10], 14.2%.
Turning to `C=C(C)[C@@H]1CC[C@]2(C(=O)O)CC[C@]3(C)[C@H](CC[C@@H]4[C@@]5(C)C/C(=C/c6ccc(OC)cc6)C(=O)C(C)(C)[C@@H]5CC[C@]43C)[C@@H]12`, the growth is 9.53% (active) in experiment [8]; 18% in experiment [2]; 12.6% in [3]; 24.5% in experiment [4]; 19.6% in [5]; 23.8% in experiment [9]. For the same molecule, the growth in experiment [6] is 49.6%; in experiment [10] it was 24%.
For `OCC1OC(n2cnc3c(Cl)ncnc32)CC1O` (stereo unspecified), the growth in experiment [8] is 113%; in experiment [2], 96.5%; in experiment [3], 76.9%; in [4] it was 106%; in experiment [5], 95.6%; in [9], 94.1%. Moreover, the growth in experiment [6] is 106%; in experiment [10], 98.2%; in experiment [7], 91.9%.
Turning to `O=C(CI)Nc1ccc(O)c2ccccc12`, the growth in [1] was -1.68% (active); in experiment [2] it was -34.9% (active); in experiment [3], -28.7% (active); in experiment [4], -34% (active); in [5], 6.99% (active); in experiment [6], 95%. The growth is -26.7% (active) in experiment [10] and -23.6% (active) in [7].
Take `Oc1cc(/C=C/c2nc(N3CCOCC3)c3cc(Cl)c(Cl)cc3n2)cc(O)c1O`: the growth is 102% in experiment [1]; 104% in [2]; 95.2% in experiment [3]; 95.8% in experiment [4]; 99.9% in experiment [5]; 92.5% in experiment [6]. The growth is 109% in experiment [10] and 85.3% in experiment [7].
As to `NC(=O)[C@@H]1CC2CCC1C2` (stereo partly specified), the growth in [1] is 119%; in experiment [2], 114%; in [3], 99.7%; in [4] it was 120%; in experiment [5] it was 102%; in [6] it was 87.9%. Further, the growth in [10] was 37.4%; in [7], 102%.
As to `CC(C)=CCC/C(C)=C/CC/C(C)=C/CSC[C@H](NC(=O)CCCCCN1CCN(C)CC1)C(=O)NC1CCCCCC1`, the growth in experiment [1] was 88.2%; in experiment [2], 87.4%; in [3] it was 56%; in [4], 94.2%; in experiment [5], 66%; in [6] it was 77.3%. Also, the growth was 19.9% in experiment [10] and 38.4% in experiment [7].

The record behind these values is PubChem BioAssay (NCI).
